Measurements as given in PubChem BioAssay (EPA / NIEHS).
Results filed as inconclusive are left out. Calls of active or inactive are those of the source. Rule for the calls, unless noted: active = hit-call score of the fitted dose curve at least 0.9, where 1 is the maximum; inactive = score below 0.9.

Legend:
[1] = ATG_TCF_b_cat_CIS: Attagene CIS-FACTORIAL HepG2 Assay for human T-Cell-Factor with beta-catenin (TCF/b-cat) (AID 2282965); conditions: HepG2 TCF/beta-catenin cis-reporter transcription, actives raise or lower the signal
How it was run: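 Measured: reporter mRNA in HepG2 transiently transfected with cis-promoter reporter units, 24 h after chemical addition. Fitting was bidirectional, DMSO as negative control.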

[2] = ATG_TAL_CIS: Attagene CIS-FACTORIAL HepG2 Assay for human TAL Basal Promoter (AID 2282966); conditions: HepG2 Attagene cis-factorial TAL promoter reporter; actives raise or lower the signal;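 note: background control endpoint measuring basal TAL promoter reporter mRNA not a specific factor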
How it was run: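 Transiently transfected HepG2 (cis-regulated reporter units), 24 h treatment, mRNA read by fluorescent CE after RT-PCR; bidirectional fit, DMSO baseline.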

[3] = ATG_TGFb_CIS: Attagene CIS-FACTORIAL HepG2 Assay for human Transforming Growth Factor (TGF) (AID 2282967); conditions: HepG2 Attagene CIS TGFb reporter, mRNA transcription; actives raise or lower the signal
How it was run: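 HepG2 cells transiently transfected with cis-promoter-driven multiple reporter units measure endogenous TF activity; reporter mRNA quantified at 24 h by RT-PCR, FAM labeling, HpaI digestion and capillary electrophoresis. Bidirectional fit vs DMSO.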

[4] = biological target: Nuclear receptor subfamily 1 group I member 3 (Homo sapiens) (UniProt Q14994); assay: ATG_CAR_TRANS: Attagene TRANS-FACTORIAL HepG2 Assay for human Constitutive Androstane Receptor (CAR) (AID 2282969; active = hit-call score of the fitted dose curve at least 0.9, where 1 is the maximum;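 note: activators raise reporter mRNA above DMSO so AC50 marks induction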); conditions: HepG2 Attagene TRANS-FACTORIAL CAR reporter
How it was run: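 Signal is reporter mRNA induction relative to DMSO, measured 24 h after dosing by RT-PCR with fluorescent primer extension and capillary electrophoresis. Human HepG2 liver cells carried transiently transfected chimeric NR-Gal4/GAL4-UAS reporter constructs.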

[5] = biological target: Estrogen receptor (Homo sapiens) (UniProt P03372); assay: ATG_ERa_TRANS: Attagene TRANS-FACTORIAL HepG2 Assay for human Estrogen Receptor alpha (ERa) (AID 2282970; active = hit-call score of the fitted dose curve at least 0.9, where 1 is the maximum); conditions: HepG2 Attagene TRANS ERa GAL4 reporter, mRNA
How it was run: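 One of 30 multiplexed endpoints from a HepG2 TRANS system, this one reports ERa-Gal4-driven reporter mRNA. Transcripts were quantified 24 hours post-dosing by fluorescent RT-PCR and capillary electrophoresis, with activity scored as induction over DMSO.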

[6] = biological target: X-box-binding protein 1 (Homo sapiens) (UniProt P17861); assay: ATG_Xbp1_CIS: Attagene CIS-FACTORIAL HepG2 Assay for human X-box Binding Protein 1 (XBP1) (AID 2282972); conditions: HepG2 XBP1 cis-element reporter, Attagene multiplex; actives raise or lower the signal
How it was run: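 Human hepatoma HepG2, cis-element reporter system, 24 h treatment; mRNA quantified by RT-PCR/CE fluorescence; fit relative to DMSO.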

[7] = ATG_M_19_TRANS: Attagene TRANS-FACTORIAL HepG2 Assay for M19 Transcription Factor (Internal Marker) (AID 2282974; active = hit-call score of the fitted dose curve at least 0.9, where 1 is the maximum); conditions: HepG2 Attagene TRANS-FACTORIAL M19 internal marker reporter
How it was run: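 Gain-of-signal in reporter mRNA, relative to DMSO, was scored from capillary electrophoresis fluorescence. HepG2 cells carried transiently transfected multiple reporter transcription units and were incubated with test chemicals for 24 h.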

[8] = ATG_VDRE_CIS: Attagene CIS-FACTORIAL HepG2 Assay for human Vitamin D Receptor Element (VDRE) (AID 2282968); conditions: HepG2 VDRE cis-reporter transcription, actives raise or lower the signal
How it was run: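 Measures endogenous factor activity through cis-element-driven reporter transcripts in transiently transfected HepG2. Cells are treated 24 h; reporter mRNA is quantified by RT-PCR and capillary electrophoresis; fitting is bidirectional.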

[9] = biological target: Steroid hormone receptor ERR1 (Homo sapiens) (UniProt P11474); assay: ATG_ERRa_TRANS: Attagene TRANS-FACTORIAL HepG2 Assay for human Estrogen-Related Receptor alpha (ERRa) (AID 2282971; active = hit-call score of the fitted dose curve at least 0.9, where 1 is the maximum); conditions: HepG2 Attagene TRANS reporter, ERRa transactivation
How it was run: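 HepG2 cells transiently transfected with multiplexed GAL4-UAS reporter units reading chimeric ERRa-Gal4 activity; 24 h compound exposure. Reporter mRNA measured by RT-PCR, 6-FAM labelling, HpaI digest and capillary electrophoresis; gain of signal fitted versus DMSO baseline.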

[10] = biological target: Androgen receptor (Homo sapiens) (UniProt P10275); assay: ATG_AR_TRANS: Attagene TRANS-FACTORIAL HepG2 Assay for human Androgen Receptor (AR) (AID 2282973; active = hit-call score of the fitted dose curve at least 0.9, where 1 is the maximum); conditions: HepG2 Attagene TRANS-FACTORIAL AR reporter transcription
Procedure: ATG_TRANS is a cell-based, multiplexed-readout assay that uses HepG2, a human liver cell line, with measurements taken at 24 hours after chemical dosing in a 24-well plate.ATG_AR_TRANS is one of 30 assay component(s) measured or calculated from the ATG_TRANS assay. It is designed to make measurements of mRNA induction, a form of inducible reporter, as detected with fluorescence intensity signals by Reverse transcription polymerase chain reaction (RT-PCR) and Capillary electrophoresis technology.Data from the assay component ATG_AR_TRANS was analyzed into 1 assay endpoint. This assay endpoint, ATG_AR_TRANS, was analyzed in the positive analysis fitting direction relative to DMSO as the negative control and baseline of activity. Using a type of inducible reporter, measures of mRNA for gain-of-signal activity can be used to understand the reporter gene at the transcription factor-level as they relate to the gene AR. Furthermore, this assay endpoint can be referred to as a primary readout, because this assay has produced multiple assay endpoints where this one serves a reporter gene function. To generalize the intended target to other relatable targets, this assay endpoint is annotated to the nuclear receptor intended target family, where the subfamily is steroidal.
Human liver HepG2 cells are transiently transfected with multiple reporter transcription units (MRTUs) in 6-well plates using FuGene 6 reagent (Roche; 3 ml FuGene/1 mg DNA). The MRTU constructs are regulated by a cis-regulating element (promoter). […] A major difference between the CIS and TRANS system is that in CIS activities of endogenous TFs are measured, whereas the TRANS assay evaluates changes in activities of exogenous, chimeric NR-Gal4 proteins. […] At the end of 24 hour incubation, total RNA was isolated using TriZol reagent (Invitrogen). The isolated RNA is then reverse-transcribed using oligo(dT) primer and Mo-MLV reverse transcriptase (Invitrogen) with DNAse I (Ambion) treatment for 30 min. The one-tenth of the produced cDNA was amplified by PCR using Taq DNA polymerase (Invitrogen) and two reporter sequence-specific primers. The PCR products were fluorescently labeled by primer extension with 6-arboxyfluorescein (6-FAM) 5'-labeled reporter sequence-specific primer (2 min at 95 C, 20 s at 68 C and 10 min at 72 C) and these products were digested with 5U of HpaI (New England Biolabs) for 2h at 37 C. The fragments were purified using Qiaquick PCR columns (Qiagen), analyzed on an ABI 3130xL genetic analyzer (Applied Biosystems) with peak positions identified by using a set of X-rhodamine (ROX)-labeled MapMarker1000 molecular weight standards (BioVentures). The raw capillary electrophoresis data was processed using Attagraph software (Attagene).

Measured: AC50

Sequence of Androgen receptor (Homo sapiens) (P10275 whole entry, looked up): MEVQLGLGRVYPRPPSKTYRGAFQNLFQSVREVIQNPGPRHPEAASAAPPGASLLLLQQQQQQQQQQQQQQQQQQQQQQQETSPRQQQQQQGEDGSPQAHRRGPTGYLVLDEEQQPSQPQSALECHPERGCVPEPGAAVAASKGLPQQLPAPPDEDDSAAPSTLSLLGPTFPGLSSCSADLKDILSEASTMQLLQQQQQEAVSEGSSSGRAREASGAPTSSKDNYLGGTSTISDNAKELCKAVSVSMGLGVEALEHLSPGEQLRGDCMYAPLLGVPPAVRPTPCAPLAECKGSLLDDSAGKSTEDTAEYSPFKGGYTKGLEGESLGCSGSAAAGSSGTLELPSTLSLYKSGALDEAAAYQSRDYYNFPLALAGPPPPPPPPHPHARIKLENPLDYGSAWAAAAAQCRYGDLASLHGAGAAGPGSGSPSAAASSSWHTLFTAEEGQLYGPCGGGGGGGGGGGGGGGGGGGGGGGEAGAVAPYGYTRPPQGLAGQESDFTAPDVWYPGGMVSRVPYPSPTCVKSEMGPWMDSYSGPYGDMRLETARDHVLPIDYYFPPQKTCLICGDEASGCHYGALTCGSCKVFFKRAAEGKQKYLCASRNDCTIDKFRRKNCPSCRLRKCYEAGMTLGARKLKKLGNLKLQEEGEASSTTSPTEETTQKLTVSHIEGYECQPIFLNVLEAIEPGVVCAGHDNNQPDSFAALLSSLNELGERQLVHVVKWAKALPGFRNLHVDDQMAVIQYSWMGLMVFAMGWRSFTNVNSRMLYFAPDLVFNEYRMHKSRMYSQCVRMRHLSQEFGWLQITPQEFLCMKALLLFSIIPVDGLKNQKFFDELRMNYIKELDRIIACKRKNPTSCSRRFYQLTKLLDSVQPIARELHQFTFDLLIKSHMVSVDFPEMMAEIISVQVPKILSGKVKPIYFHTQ
Sequence of Estrogen receptor (Homo sapiens) (P03372 whole entry, looked up, the tested form may be a part): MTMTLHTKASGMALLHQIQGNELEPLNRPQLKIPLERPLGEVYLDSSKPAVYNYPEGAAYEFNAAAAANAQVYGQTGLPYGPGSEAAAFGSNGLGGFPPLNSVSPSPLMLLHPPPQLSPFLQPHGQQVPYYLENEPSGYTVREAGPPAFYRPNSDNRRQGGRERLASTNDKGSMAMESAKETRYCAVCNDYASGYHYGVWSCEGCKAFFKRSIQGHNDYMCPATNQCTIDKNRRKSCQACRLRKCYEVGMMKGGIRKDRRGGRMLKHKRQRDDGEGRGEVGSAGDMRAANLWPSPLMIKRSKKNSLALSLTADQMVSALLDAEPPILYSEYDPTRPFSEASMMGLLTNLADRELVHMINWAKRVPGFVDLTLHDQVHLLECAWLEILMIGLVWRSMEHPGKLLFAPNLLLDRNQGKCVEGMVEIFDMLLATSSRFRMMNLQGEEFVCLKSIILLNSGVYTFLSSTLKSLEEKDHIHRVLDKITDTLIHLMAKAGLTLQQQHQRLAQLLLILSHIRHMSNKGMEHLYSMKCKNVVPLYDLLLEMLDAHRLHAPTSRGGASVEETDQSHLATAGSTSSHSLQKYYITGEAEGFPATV
Sequence of Steroid hormone receptor ERR1 (Homo sapiens) (P11474 whole entry, looked up, the tested form may be a part): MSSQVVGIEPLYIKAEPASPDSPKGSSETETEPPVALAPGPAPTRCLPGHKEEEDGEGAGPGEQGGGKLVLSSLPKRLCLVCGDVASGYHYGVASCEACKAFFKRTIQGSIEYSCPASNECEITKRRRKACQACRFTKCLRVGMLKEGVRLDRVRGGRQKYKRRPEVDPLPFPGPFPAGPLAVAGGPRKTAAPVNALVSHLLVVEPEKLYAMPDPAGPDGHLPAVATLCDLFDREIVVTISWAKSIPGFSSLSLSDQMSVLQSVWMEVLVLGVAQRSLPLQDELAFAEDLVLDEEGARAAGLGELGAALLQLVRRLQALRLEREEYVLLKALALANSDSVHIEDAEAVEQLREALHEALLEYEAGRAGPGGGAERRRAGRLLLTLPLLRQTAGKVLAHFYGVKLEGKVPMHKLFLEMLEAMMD
Sequence of X-box-binding protein 1 (Homo sapiens) (P17861 whole entry, looked up): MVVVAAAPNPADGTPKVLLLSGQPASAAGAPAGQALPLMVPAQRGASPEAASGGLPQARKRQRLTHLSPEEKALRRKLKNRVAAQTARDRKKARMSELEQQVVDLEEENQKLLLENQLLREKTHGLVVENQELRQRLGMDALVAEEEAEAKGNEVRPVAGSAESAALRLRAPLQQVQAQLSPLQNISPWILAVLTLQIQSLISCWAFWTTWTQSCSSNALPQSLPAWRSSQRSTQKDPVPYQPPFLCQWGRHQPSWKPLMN
Sequence of Nuclear receptor subfamily 1 group I member 3 (Homo sapiens) (Q14994 whole entry, looked up, the tested form may be a part): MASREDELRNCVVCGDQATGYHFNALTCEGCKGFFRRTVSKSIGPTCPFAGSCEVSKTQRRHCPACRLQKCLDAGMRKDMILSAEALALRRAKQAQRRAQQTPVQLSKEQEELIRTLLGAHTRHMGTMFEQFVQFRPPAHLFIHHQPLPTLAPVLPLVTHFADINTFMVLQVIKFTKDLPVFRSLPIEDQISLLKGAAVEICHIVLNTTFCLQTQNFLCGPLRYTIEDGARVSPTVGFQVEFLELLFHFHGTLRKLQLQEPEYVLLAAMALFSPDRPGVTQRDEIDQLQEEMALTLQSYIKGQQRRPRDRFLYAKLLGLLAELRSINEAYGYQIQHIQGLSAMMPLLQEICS

CO/N=C(/C1=NOCCO1)c1ccccc1Oc1ncnc(Oc2ccccc2Cl)c1F
active: [6] 0.574 µM
not listed: [8] | [9] | [10]
inactive: all other assays above

CCSC(=O)N1CCCCCC1
not listed: [10]
inactive: all other assays above

COc1ccc(-c2ccccc2)cc1NNC(=O)OC(C)C
active: [8] 7.63 µM | [6] 50 µM
inactive: [1] | [2] | [3] | [5] | [10]

CC1(C)CON(Cc2ccccc2Cl)C1=O
active: [8] 13.2 µM | [5] 66.7 µM
not listed: [9] | [10]
inactive: all other assays above

CCCCOCN(C(=O)CCl)c1c(CC)cccc1CC
active: [8] 0.5 µM
not listed: [1]
inactive: all other assays above

CC(C)C1(C)N=C(c2ncccc2C(=O)O)NC1=O (centres undefined)
not listed: [9] | [10]
inactive: all other assays above

COC(=O)NS(=O)(=O)c1ccc(N)cc1
not listed: [5] | [7] | [10]
inactive: all other assays above

CCOc1cc(C(C)(C)C)ccc1C1COC(c2c(F)cccc2F)=N1 (centres undefined)
active: [8] 1.36 µM
not listed: [10]
inactive: all other assays above

O=C(Nc1ccccc1-c1ccc(Cl)cc1)c1cccnc1Cl
active: [8] 13.7 µM
not listed: [1] | [7] | [10]
inactive: all other assays above

CC(C)Nc1nc(Cl)nc(NC(C)C)n1
not listed: [1] | [7] | [10]
inactive: all other assays above

COC(=O)NC(=S)Nc1ccccc1NC(=S)NC(=O)OC
inactive: [1] | [2] | [3] | [5] | [6]
active: [8] 50 µM

CCCC(=NOCC)C1=C(O)CC(CC(C)SCC)CC1=O (centres undefined)
not listed: [9] | [10]
inactive: all other assays above

Cc1cc(C)nc(Nc2ccccc2)n1
active: [8] 14.9 µM
not listed: [7] | [10]
inactive: all other assays above

CC(C)Oc1cccc(NC(=O)c2ccccc2C(F)(F)F)c1
active: [8] 17.6 µM
not listed: [4] | [10]
inactive: all other assays above

CNC(=O)N(C)c1nnc(C(C)(C)C)s1
inactive: [1] | [2] | [3] | [8] | [5] | [6]

CCNC(=O)NC(=O)C(C#N)=NOC
not listed: [10]
inactive: all other assays above

O=C(O)c1c(Cl)ccc2cc(Cl)cnc12
not listed: [9] | [10]
inactive: all other assays above

COP(=S)(OC)SCn1nnc2ccccc2c1=O
active: [8] 10.3 µM | [5] 45.4 µM | [6] 18.7 µM
inactive: [1] | [2] | [3] | [7]

CCOC(=O)C(C)OC(=O)c1cc(Oc2ccc(C(F)(F)F)cc2Cl)ccc1[N+](=O)[O-] (centres undefined)
inactive: [1] | [2] | [3] | [4] | [6]
active: [5] 50 µM

COc1cc(OC)nc(NC(=O)NS(=O)(=O)c2ncccc2OCC(F)(F)F)n1
not listed: [9] | [10]
inactive: all other assays above

O=C1C2CC=CCC2C(=O)N1SC(Cl)(Cl)Cl (centres undefined)
not listed: [1] | [10]
inactive: all other assays above

CS(=O)(=O)c1cc(C(F)(F)F)ccc1C(=O)c1cnoc1C1CC1
not listed: [5] | [10]
inactive: all other assays above

CCOc1nc(C(Cl)(Cl)Cl)ns1
not listed: [10]
inactive: all other assays above

CC(C)=CC1C(C(=O)OCc2coc(Cc3ccccc3)c2)C1(C)C (centres undefined)
active: [8] 14.5 µM | [5] 19.6 µM
not listed: [9] | [10]
inactive: all other assays above

Clc1nc(Cl)nc(Nc2ccccc2Cl)n1
inactive: [1] | [2] | [3] | [8] | [6] | [7]

CCNP(=S)(OC)O/C(C)=C/C(=O)OC(C)C (centres undefined)
active: [8] 13.8 µM | [5] 31.9 µM
inactive: [1] | [2] | [3] | [4] | [6]

COCc1cnc(C2=NC(C)(C(C)C)C(=O)N2)c(C(=O)O)c1 (centres undefined)
not listed: [5] | [7] | [9]
inactive: all other assays above

O=c1n(Cl)c(=O)n(Cl)c(=O)n1Cl
not listed: [9] | [10]
inactive: all other assays above

Clc1cccc(C(Cl)(Cl)Cl)n1
not listed: [4] | [8] | [9]
inactive: all other assays above

CSC(=O)c1c(C(F)F)nc(C(F)(F)F)c(C(=O)SC)c1CC(C)C
active: [8] 0.789 µM | [5] 8.26 µM
not listed: [9] | [10]
inactive: all other assays above

OC(c1ccc(Cl)cc1)(c1ccc(Cl)cc1)C(Cl)(Cl)Cl
not listed: [4] | [7] | [10]
inactive: all other assays above

O=P(O)(O)CCCl
inactive: [1] | [2] | [3] | [8] | [5] | [6]

N#Cc1c[nH]cc1-c1cccc2c1OC(F)(F)O2
active: [8] 17.5 µM | [5] 2.84 µM | [6] 4.63 µM
not listed: [4] | [10]
inactive: all other assays above
